{
  "source": "PubChem BioAssay AID1745856",
  "about": "(National Center for Advancing Translational Sciences (NCATS), 2022)",
  "note": "Screen size: about 120,000 compounds; about 270 (0.23%) were called active. Another 5% or so got no clear call; they are omitted. This is one part of a sample in which actives are shown more often than they occur. A number with no mark means an inactive call. The call rests on the fitted dose curve. On the % scale 0 is the no-effect control and ±100 the full control effect; potency means the concentration at half of the fitted maximal effect.",
  "data": [
    {"assay": "Primary qHTS Assay for Foot and Mouth Disease Virus Antivirals against NCGC Sytravon and CBC Compound Libraries: Firefly Luciferase Signal; further: nearly all actives have a fitted effect of over 60% in size", "details": "FMDV antiviral cell assay; series mostly up to 57.5 µM; activity change, negative = inhibition: at the top concentration", "units": {"activity change, negative = inhibition": "%"}, "values": [
      {"compound": "COC(=O)c1ccc(CNC(=O)CCCNC(=O)C(C)(C)C)cc1", "activity change, negative = inhibition": 2.4},
      {"compound": "Cc1ccc(-c2noc(-c3occc3Br)n2)cc1", "activity change, negative = inhibition": 193},
      {"compound": "CCCOc1ccc(NC(=O)COc2cccc(C)c2C)c2cccnc12", "activity change, negative = inhibition": -12.1},
      {"compound": "COC(=O)c1cccc(N=Cc2cc(Cl)ccc2O)c1", "activity change, negative = inhibition": 0},
      {"compound": "Cc1cc(O)c2c(C)c(CC(=O)Nc3nc4ccccc4[nH]3)c(=O)oc2c1", "activity change, negative = inhibition": 1.93},
      {"compound": "O=C(CSc1nc2ncccc2c(=O)n1-c1ccccc1)NC(=O)NC1CC1", "activity change, negative = inhibition": -8.22},
      {"compound": "O=C(NCc1cccnc1)C(F)(F)C(F)(F)C(F)(F)F", "activity change, negative = inhibition": -6.42},
      {"compound": "CCOc1cc(-c2nnc(SCC(=O)NC3CCCC3)nc2-c2ccc(OC)c(OCC)c2)ccc1OC", "activity change, negative = inhibition": 38.3},
      {"compound": "CCC(=O)Nc1ccc(C)cc1-c1nnc(SCC(=O)Nc2cc(Cl)ccc2Cl)[nH]c1=O", "activity change, negative = inhibition": -0.529},
      {"compound": "COc1ccc(NC(=O)COC(=O)c2nn(C)c(=O)c3ccccc23)cc1Cl", "activity change, negative = inhibition": 8.49},
      {"compound": "CCn1c(=O)c2sccc2n(CC(=O)N2CCOc3ccc(C)cc32)c1=O", "activity change, negative = inhibition": -4.07},
      {"compound": "C=C(C)C#CC(Cc1ccccc1)NCC1CC1", "note": "(centres undefined)", "activity change, negative = inhibition": 4.99},
      {"compound": "Cn1nc(CC(=O)Nc2cccc(Cl)c2)c2ccccc2c1=O", "Potency": "8.91 µM (active)"},
      {"compound": "C(=N\\N=C(c1ccccc1)c1ccccc1)/c1c[nH]c2ccccc12", "activity change, negative = inhibition": 0},
      {"compound": "Cc1ccc(CCNC(=O)c2noc(C)c2Cn2nc(C)cc2C)cc1", "activity change, negative = inhibition": 0.415},
      {"compound": "CCCC(=O)Nc1cccc(-c2cc3cc(F)ccc3[nH]2)c1", "activity change, negative = inhibition": 0},
      {"compound": "COC(=O)c1c(C)[nH]c(C(=O)N2CCCCCC2c2ccc(OC)cc2)c1C", "note": "(centres undefined)", "activity change, negative = inhibition": 27.9},
      {"compound": "O=C(CC12CC3CC(CC(C3)C1)C2)OCC(=O)c1ccc2c(c1)OCO2", "activity change, negative = inhibition": 0},
      {"compound": "O=C(c1cccs1)c1cn(CCOc2ccc(Cl)cc2)c2ccccc12", "activity change, negative = inhibition": 4.11},
      {"compound": "COc1ccccc1Oc1coc2cc(OCc3ccc(Cl)cc3)ccc2c1=O", "activity change, negative = inhibition": 21.1},
      {"compound": "COc1ccc(C(=O)Nc2c(NCC3CCCCC3)c3ccccc3oc2=O)cc1OC", "activity change, negative = inhibition": -1.4},
      {"compound": "CCCc1cc(=O)oc2c(C)c(OCC(=O)OC(C)C)ccc12", "activity change, negative = inhibition": 9.01},
      {"compound": "Cc1occc1-c1nnc(SCC(=O)N2c3ccccc3CC2C)o1", "note": "(centres undefined)", "activity change, negative = inhibition": 5.98},
      {"compound": "CCCCC(CC)CNC(=O)CCCCn1c(=O)[nH]c2ccsc2c1=O", "note": "(centres undefined)", "activity change, negative = inhibition": -10.5},
      {"compound": "COc1ccc(C2CC(=O)Nc3c2c(=O)nc2c(C)cccn32)cc1OC", "note": "(centres undefined)", "activity change, negative = inhibition": -5.25},
      {"compound": "Cc1ccc(C)c(COC(=O)c2ccc3c(c2)NC(=O)CS3)c1", "activity change, negative = inhibition": 9.18},
      {"compound": "Cc1c(Cl)cccc1N(CC(=O)Nc1c(C)n(C)n(-c2ccccc2)c1=O)S(C)(=O)=O", "activity change, negative = inhibition": -3},
      {"compound": "CCC1CN(S(=O)(=O)c2cc(-c3cc(C)no3)ccc2C)c2cc(C)ccc2O1", "note": "(centres undefined)", "activity change, negative = inhibition": 29.8},
      {"compound": "O=C(NCc1coc(-c2cccs2)n1)c1ccc(C(F)(F)F)cc1", "activity change, negative = inhibition": 39.9},
      {"compound": "Cc1oc(C)c(C(=O)Nc2ccccc2O)c1C", "activity change, negative = inhibition": 0},
      {"compound": "COc1c(C)cccc1C(=O)Nc1cccc2ncccc12", "activity change, negative = inhibition": 9.76},
      {"compound": "Cc1cccc(NC(=O)c2cc3cc(Br)ccc3oc2=O)c1", "activity change, negative = inhibition": 16.6},
      {"compound": "CC(C)(C)c1ccc(-c2nnc(-c3ccc(Br)o3)o2)cc1", "activity change, negative = inhibition": 227},
      {"compound": "O=C(NC12CC3CC(CC(C3)C1)C2)C1CCCO1", "note": "(centres undefined)", "activity change, negative = inhibition": 0.929},
      {"compound": "CCCCn1c(=O)[nH]c(=O)c2c1nc(-c1ccc(OCC#N)c(OC)c1)n2C", "activity change, negative = inhibition": -6.14},
      {"compound": "C=CCn1c(-n2nc(C)cc2C)nc2c1c(=O)n(CCOCC)c(=O)n2C", "activity change, negative = inhibition": 8.16},
      {"compound": "Clc1ccc(CNc2n[nH]c(-c3ccco3)n2)c(Cl)c1", "activity change, negative = inhibition": 2.56},
      {"compound": "O=C(NC1CC1)C(Sc1c(Cl)cccc1Cl)c1ccccc1", "note": "(centres undefined)", "activity change, negative = inhibition": 21.7},
      {"compound": "COc1ccc2c(C)c(CC(=O)N3CCN(c4ccccn4)CC3)c(=O)oc2c1OC", "activity change, negative = inhibition": -12.5},
      {"compound": "CCCNC(=O)NCc1nc(-c2ccc(OC)cc2)oc1C", "activity change, negative = inhibition": 79.5},
      {"compound": "Cc1ccc(C(=O)NC2CCSC2=O)cc1C", "note": "(centres undefined)", "activity change, negative = inhibition": 0},
      {"compound": "Cc1ccc(Cn2c(Br)nc3c2c(=O)n(C)c(=O)n3C)cc1", "activity change, negative = inhibition": 9.46},
      {"compound": "CC(C)C(C#CC(O)(c1ccccc1)c1ccccc1)N(C)C", "note": "(centres undefined)", "activity change, negative = inhibition": 0.778},
      {"compound": "CC(C)C(=O)NC(Nc1cccc(Cl)c1Cl)C(Cl)(Cl)Cl", "note": "(centres undefined)", "activity change, negative = inhibition": 3.54},
      {"compound": "Cc1ccccc1NC(=O)Cn1cc(C(=O)c2cccs2)c2ccccc21", "activity change, negative = inhibition": 7.93},
      {"compound": "CC(Sc1nc2ccccc2n1C)C(=O)NCc1ccc2c(c1)OCO2", "note": "(centres undefined)", "activity change, negative = inhibition": 13},
      {"compound": "O=S(=O)(c1ccc(Sc2nnnn2C2CCCC2)nc1)N1CCOCC1", "activity change, negative = inhibition": -10.7},
      {"compound": "COc1cccc(CNC(=O)COC(=O)c2c(F)cccc2F)c1", "activity change, negative = inhibition": 18.7},
      {"compound": "Cc1cccc(N(C)C(=O)Cn2nc(Cc3cccnc3)c3ccccc3c2=O)c1", "activity change, negative = inhibition": -0.531},
      {"compound": "CCOc1ccc(N(Cc2ccccc2)C(=O)c2nc(SCC)ncc2Cl)cc1", "activity change, negative = inhibition": 0},
      {"compound": "COc1ccc(-c2noc(-c3cccc(OCC(=O)N4CCCC4)c3)n2)cc1", "activity change, negative = inhibition": 161},
      {"compound": "Cc1nc2ccc(C)c(C)c2s1", "activity change, negative = inhibition": 1.16},
      {"compound": "CC(NC(=O)Cn1nnn(-c2ccccc2)c1=O)c1ccccc1", "note": "(centres undefined)", "activity change, negative = inhibition": -1.05},
      {"compound": "CCCn1c(NC(=O)c2oc3ccc(OC)cc3c2C)nc2ccccc21", "activity change, negative = inhibition": 6.06},
      {"compound": "Cc1nc2cc(NC(C)C(=O)Nc3ccccc3F)ccc2o1", "note": "(centres undefined)", "activity change, negative = inhibition": 84.5},
      {"compound": "CCN(CC)c1ccc(NS(=O)(=O)c2cc(-c3cc(C)no3)ccc2C)c(C)c1", "activity change, negative = inhibition": -2.71},
      {"compound": "O=C(CCc1nc2ccccc2s1)NC1CCCCCC1", "activity change, negative = inhibition": 115},
      {"compound": "CCN(C(=O)CSc1nc(-c2ccccc2Cl)nc2cc(=O)[nH]n12)c1ccccc1", "activity change, negative = inhibition": 42.8},
      {"compound": "Cc1ccccc1NC(=O)CSc1nc(C2CC2)n(-c2ccccc2)n1", "activity change, negative = inhibition": 2.27}
    ]}
  ]
}
